Source: PubChem BioAssay (NCI)
This is part of a sample that, as a whole, favours compounds with a hit. Of some 83,000 tested, about 20% had one in any assay.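 Results are percent growth after 48 hours of single-concentration exposure. 100 means growth as in untreated cells, lower positive values show inhibition; negative values down to -100 show cell death.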 Unmarked numbers belong to inactive results. Active and inactive are the calls of the source. The calls were made as follows: active = growth percent below 10; inactive = the rest.

Columns and labels:
Assay in all cases: NCI-60 one-dose screen, 48 h (100 = growth as untreated, 0 = no growth, -100 = all killed)
NCI-H23 lung = system: NCI-H23 lung
NCI-H226 lung = system: NCI-H226 lung
NCI-H322M lung = system: NCI-H322M lung
HOP-62 NSCLC = system: HOP-62 NSCLC
NCI-H460 lung = system: NCI-H460 lung
HOP-92 NSCLC = system: HOP-92 NSCLC
NCI-H522 lung = system: NCI-H522 lung
A549/ATCC NSCLC = system: A549/ATCC NSCLC
786-0 renal = system: 786-0 renal
COLO 205 colon = system: COLO 205 colon
DU-145 prostate = system: DU-145 prostate
K-562 leukemia = settings: 10 µM unless noted
MALME-3M melanoma = system: MALME-3M melanoma
MDA-MB-231 breast = system: MDA-MB-231 breast
RXF 393 renal = system: RXF 393 renal
SF-268 CNS = system: SF-268 CNS
SF-295 CNS = system: SF-295 CNS
SF-539 CNS = system: SF-539 CNS
UACC-257 melanoma = system: UACC-257 melanoma
M14 melanoma = system: M14 melanoma

Question: What does the source list for `CCOc1ccccc1[C@H]1C(C(=O)c2ccc(Cl)cc2)C2(N[C@@H]1c1ccccc1)C(=O)Nc1ccccc12` (stereo partly drawn)?
Answer: growth (NCI-H23 lung; 10 µM unless noted): 4.22% (active); growth (NCI-H226 lung; 10 µM unless noted): -18.4% (active); growth (NCI-H322M lung; 10 µM unless noted): 36.1%; growth (HOP-62 NSCLC; 10 µM unless noted): 32.9%; growth (NCI-H460 lung; 10 µM unless noted): -36.3% (active); growth (HOP-92 NSCLC; 10 µM unless noted): -22.4% (active); growth (NCI-H522 lung; 10 µM unless noted): -3.52% (active); growth (A549/ATCC NSCLC; 10 µM unless noted): 57.4%; growth (786-0 renal; 10 µM unless noted): -16.4% (active); growth (COLO 205 colon; 10 µM unless noted): -81.5% (active); growth (DU-145 prostate; 10 µM unless noted): 31%; growth (K-562 leukemia): 0.16% (active); growth (MALME-3M melanoma; 10 µM unless noted): -15.9% (active); growth (MDA-MB-231 breast; 10 µM unless noted): 2.23% (active); growth (RXF 393 renal; 10 µM unless noted): -66.5% (active); growth (SF-268 CNS; 10 µM unless noted): 43.9%; growth (SF-295 CNS; 10 µM unless noted): 9.84% (active); growth (SF-539 CNS; 10 µM unless noted): 28%; growth (UACC-257 melanoma; 10 µM unless noted): 55.3%; growth (M14 melanoma; 10 µM unless noted): 15.2%

Question: Which results are given for `CC/C(=C(/c1ccc(O)cc1)c1ccc(OCCN(C)C(=O)COCCOCCNC(=O)Cc2ccc3c(c2)CN([C@@H]2CCC(=O)NC2=O)C3=O)cc1)c1ccccc1`?
Answer: growth (NCI-H23 lung; 1 µM): 101%; growth (NCI-H23 lung; 10 µM): 97.4%; growth (NCI-H226 lung; 1 µM): 93.8%; growth (NCI-H226 lung; 10 µM): 39.9%; growth (NCI-H322M lung; 1 µM): 93.9%; growth (NCI-H322M lung; 10 µM): 64.1%; growth (HOP-62 NSCLC; 1 µM): 91.6%; growth (HOP-62 NSCLC; 10 µM): 38.8%; growth (NCI-H460 lung; 1 µM): 125%; growth (NCI-H460 lung; 10 µM): 110%; growth (HOP-92 NSCLC; 1 µM): 15.5%; growth (HOP-92 NSCLC; 10 µM): 12.7%; growth (NCI-H522 lung; 1 µM): 93.6%; growth (NCI-H522 lung; 10 µM): 88.1%; growth (A549/ATCC NSCLC; 1 µM): 102%; growth (A549/ATCC NSCLC; 10 µM): 88.1%; growth (786-0 renal; 1 µM): 96%; growth (786-0 renal; 10 µM): 80.7%; growth (COLO 205 colon; 1 µM): 96.4%; growth (COLO 205 colon; 10 µM): 31.2%; growth (DU-145 prostate; 1 µM): 104%; growth (DU-145 prostate; 10 µM): 105%; growth (MALME-3M melanoma; 1 µM): 51.4%; growth (MALME-3M melanoma; 10 µM): 1.5% (active); growth (MDA-MB-231 breast; 1 µM): 9.31% (active); growth (MDA-MB-231 breast; 10 µM): -22.2% (active); growth (RXF 393 renal; 1 µM): 97.4%; growth (RXF 393 renal; 10 µM): 99.2%; growth (SF-268 CNS; 1 µM): 96.2%; growth (SF-268 CNS; 10 µM): 61.3%; growth (SF-295 CNS; 1 µM): 101%; growth (SF-295 CNS; 10 µM): 94.7%; growth (SF-539 CNS; 1 µM): 80.7%; growth (SF-539 CNS; 10 µM): 65.3%; growth (UACC-257 melanoma; 1 µM): 101%; growth (UACC-257 melanoma; 10 µM): 99.8%; growth (M14 melanoma; 1 µM): 92.8%; growth (M14 melanoma; 10 µM): 65.4%

Question: For `O=C(c1ccc(O)cc1)C1[C@H](c2ccc(Cl)cc2)[C@@H](c2ccccc2)NC12C(=O)Nc1ccccc12` (stereo partly drawn), which growth (NCI-H23 lung; 10 µM unless noted) is on record?
Answer: The growth was -41.7% (active).

Question: What about the growth (NCI-H226 lung; 10 µM unless noted) of the same molecule?
Answer: The growth was -13.8% (active).

Question: What about the growth (NCI-H322M lung; 10 µM unless noted) of the same molecule?
Answer: The growth was 9.03% (active).

Question: What about the growth (HOP-62 NSCLC; 10 µM unless noted) of the same molecule?
Answer: The growth was -20.1% (active).

Question: And the growth (NCI-H460 lung; 10 µM unless noted)?
Answer: Its growth is -20.5% (active).

Question: What about the growth (HOP-92 NSCLC; 10 µM unless noted) of the same molecule?
Answer: Its growth is -27.8% (active).

Question: What about the growth (NCI-H522 lung; 10 µM unless noted) of the same molecule?
Answer: Its growth is -8.98% (active).

Question: What about the growth (A549/ATCC NSCLC; 10 µM unless noted) of the same molecule?
Answer: Its growth is 14.4%.

Question: What about the growth (786-0 renal; 10 µM unless noted) of the same molecule?
Answer: Its growth is -43.2% (active).

Question: What about the growth (COLO 205 colon; 10 µM unless noted) of the same molecule?
Answer: Its growth is -82.9% (active).

Question: What about the growth (DU-145 prostate; 10 µM unless noted) of the same molecule?
Answer: The growth was 20.5%.

Question: What about the growth (K-562 leukemia) of the same molecule?
Answer: Its growth is -8.58% (active).

Question: And the growth (MALME-3M melanoma; 10 µM unless noted)?
Answer: The growth was -40.2% (active).

Question: What about the growth (MDA-MB-231 breast; 10 µM unless noted) of the same molecule?
Answer: The growth was -80.2% (active).

Question: What about the growth (RXF 393 renal; 10 µM unless noted) of the same molecule?
Answer: Its growth is -74% (active).

Question: What about the growth (SF-268 CNS; 10 µM unless noted) of the same molecule?
Answer: The growth was 22.4%.

Question: And the growth (SF-295 CNS; 10 µM unless noted)?
Answer: Its growth is -48.6% (active).

Question: What about the growth (SF-539 CNS; 10 µM unless noted) of the same molecule?
Answer: The growth was -50.6% (active).

Question: And the growth (UACC-257 melanoma; 10 µM unless noted)?
Answer: Its growth is 77.7%.

Question: And the growth (M14 melanoma; 10 µM unless noted)?
Answer: The growth was -27% (active).
